OTUD3 inh – blocks human OTUD3 ubiquitin-rhodamine cleavage. 47,000 compounds, 0.7% hits. Q5T2D3. AID 1645858. inhibition, % at 25 µM. purified OTUD3, Ub-rhodamine fluorescence, 2 h
UCHL1 inh – blocks human UCHL1 ubiquitin-rhodamine cleavage; P09936; purified UCHL1, Ub-rhodamine cleavage fluorescence; inhibition, % at 20 µM; 47,000 compounds, 0.2% hits; AID 1645859
Target sequence (P09936 whole entry, looked up): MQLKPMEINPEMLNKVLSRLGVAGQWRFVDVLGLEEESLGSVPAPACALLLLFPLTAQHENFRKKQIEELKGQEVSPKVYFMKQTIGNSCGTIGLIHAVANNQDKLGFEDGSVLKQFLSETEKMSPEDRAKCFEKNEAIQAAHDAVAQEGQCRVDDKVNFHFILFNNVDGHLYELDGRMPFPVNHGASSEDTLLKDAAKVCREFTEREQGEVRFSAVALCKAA
Active calls of the source: *. The sample as a whole holds a higher share of hits than the screen did. Rule as the data show it: active = inhibition above about 30%; inactive = the rest.

SMILES	OTUD3 inh	UCHL1 inh
Cc1nc(N2CCOCC2)ncc1-c1cc(=O)[nH]c(NCCc2ccccc2)n1	4	-2
Cc1ccc2nc(-c3ccccc3O)c(Nc3ccc(Cl)cc3)n2c1	6	0
N#Cc1ccccc1Cn1c(=O)n(CCCCC(=O)NCCc2ccccc2)c(=O)c2ccccc21	36*	1
CC1(c2ccc3c(c2)CCC3)NC(=O)N(Cc2cc(=O)n3ccsc3n2)C1=O (configuration not stated)	0	0
COc1c(C(O)CC(C)C)ccc(Oc2c(O)cc(C)cc2C=O)c1C(=O)O (configuration not stated)	23	6
O=C(NCCc1ccccc1)C1CCCN(c2ccc(-c3ccccc3)nn2)C1 (configuration not stated)	3	-1
Cc1cc(C)c2nc(N3CCCC(C(=O)NCc4ccccc4C)C3)sc2c1 (configuration not stated)	25	3
CCN1CCN(c2nc(NCc3ccco3)c3ccccc3n2)CC1	-12	-1
CSc1cccc(NC(=O)CCc2ccc3nc(NC(C)=O)sc3c2)c1	11	3
O=C(Nc1ccc2n[nH]nc2c1)c1ccc(Cl)c(Cl)c1	40*	0
COc1ccc2c(CNCCc3ccccc3)c(C(=O)O)n(Cc3ccc(F)cc3Cl)c2c1	-7	5
O=C(Nc1ccc(-c2cn3ccccc3n2)cc1)C1C=C2C=C(Br)C=CC2OC1=O (configuration not stated)	43*	3
COc1cccc(Nc2nc3c(S(=O)(=O)c4ccccc4)nnn3c3ccccc23)c1	4	7
Cc1ccc(NC(=O)C2CCN(C(=O)c3cc(-c4ccncc4)n[nH]3)CC2)cc1Cl	39*	4
O=C(NCCN1CCOCC1)c1cc(-c2ccc(Br)cc2)nc2ccccc12	-5	2
CCCCCCCCCCCC(O)CC(=O)N[C@@H](CC(C)C)C(=O)N[C@H](CCC(=O)O)C(=O)N[C@H]1C(=O)N[C@H]([C@@H](C)CC)C(=O)NC(CC(C)C)C(=O)N[C@H](CO)C(=O)N[C@@H](CC(C)C)C(=O)N[C@@H](CC(C)C)C(=O)N[C@H](CO)C(=O)N[C@@H](C(C)C)C(=O)O[C@@H]1C (some centres not stated)	44*	29
CCc1ccc2nc(N(CCCn3ccnc3)C(=O)c3cccs3)sc2c1	-11	6
O=C(Cn1cncc(C(=O)NC2CCCC2)c1=O)Nc1cccc(F)c1	-3	-1
CCC(C(=O)NCc1ccncc1)N(c1cccc(Cl)c1)S(C)(=O)=O (configuration not stated)	32*	3
O=C(Cn1c(=O)n(Cc2ccc(F)cc2)c(=O)c2ncccc21)NCc1ccc(F)cc1	20	-3
CCCCC/C=C/c1c(O)cc(CC=C(C)C)c(O)c1C=O	3	-15
Cc1ccc(NC(=O)c2cc(-c3ccncc3)n[nH]2)cc1Cl	-3	1
CCC(=O)Nc1cccnc1-c1ccc(C(=O)Nc2ccc3c(c2)OCO3)cc1	5	3
COc1cccc(NC(=O)Nc2ccc3nc4n(c(=O)c3c2)CCCC4)c1	13	9
Cc1cc(O)c(Oc2cc(C)cc(O)c2O)c(O)c1	34*	0
SMILES	OTUD3 inh	UCHL1 inh
CC(Oc1nncc2ccccc12)C(=O)Nc1ccc(Cl)cc1Cl (configuration not stated)	26	4
Nc1cc(C2CCN(S(=O)(=O)c3ccc4c(c3)CCCC4)CC2)no1	10	9
Cc1cc(CSc2ncccc2C(=O)Nc2ccnn2Cc2cccnc2)no1	81*	2
O=C(Nc1cccc(-c2nc3ncccc3o2)c1)c1cccc(-c2cc3ccccc3oc2=O)c1	22	8
COc1cc(Cl)c(C)cc1NC(=O)Cn1c(=O)n(CC(=O)NCc2ccco2)c(=O)c2ccccc21	40*	8
CN(C(=O)Cn1c(=O)n(-c2ccc(Cl)cc2)c(=O)c2c3c(sc21)CCCC3)C1CCCCC1	20	0
Cc1cc(C(=O)NC2(O)C(=O)c3ccccc3C2=O)n(C)n1	11	31*
COc1ccc(NS(=O)(=O)c2cc(NC(=O)C3CC3)ccc2N2CCCCC2)cc1	-3	11
NS(=O)(=O)c1ccc(Cl)c(C(=O)OCc2csc(Nc3ccccc3)n2)c1	10	3
CCOC(=O)c1cc2c(=O)n3ccccc3nc2n(Cc2ccco2)c1=NC(=O)COc1ccc2ccccc2c1	-41	43*
Cc1ccccc1C(CC(=O)Nc1ccc2c(c1)OCO2)n1cccc1 (configuration not stated)	8	7
CC(C)=CCC/C(C)=C/CC/C(C)=C/Cc1c(C)cc(O)cc1O	18	8
O=C1[C@H]2Cc3c([nH]c4ccccc34)C(c3cccc([N+](=O)[O-])c3)N2C(=O)CN1Cc1ccco1 (some centres not stated)	0	1
C=C1Nc2ccccc2C(=O)N1c1cccc(NC(=O)c2ccc(C)cc2)c1	-1	0
Cc1ccc(Cn2nc(C)cc2C(=O)Nc2cccc(C(F)(F)F)c2)cc1	17	11
CCCCCCCC1OC(=O)Cc2cc(O)c(O)c(O)c21 (configuration not stated)	92*	63*
CC(=O)N1CCc2cc(S(=O)(=O)NC(Cc3ccccc3)C(=O)Nc3cccc(Cl)c3C)ccc21 (configuration not stated)	38*	11
Cc1c(CC(=O)NCC(C)C)c(=O)oc2cc3c(cc12)CCC1(CCCCC1)O3	22	-4
CC(C)C(NC(=O)COc1ccccc1)C(=O)N1CCc2[nH]c3ccccc3c2C1 (configuration not stated)	-25	-3
O=C(Nc1nnc(C2CC2)s1)c1ccc(OCC2CCCO2)cc1 (configuration not stated)	5	1
CCCCCCCC[C@@H](C)[C@@H]1OC(=O)[C@H](CO)NC(=O)[C@H](C(=O)c2c[nH]c3ccccc23)NC(=O)[C@@H](CCC(=O)O)NC(=O)[C@H]1C	4	2
Cc1cc(-c2cnc(NCc3cccc(F)c3)nc2-c2ccco2)on1	10	4
N#Cc1ccccc1NC(=O)c1cc2c(s1)-c1ccccc1S(=O)(=O)C2	56*	3
O=C(Nc1cccc([N+](=O)[O-])c1)Nc1ccc2snnc2c1	-1	68*
O=C(/C=C/c1ccc2c(c1)OCO2)Nc1nc2n(n1)C(c1ccccc1)CC(=O)N2 (configuration not stated)	-3	-1
SMILES	OTUD3 inh	UCHL1 inh
CCCCCCCCC/C=C/C(=O)CCc1c(O)c(C=O)c2c(c1O)C(=O)OC2O (configuration not stated)	75*	86*
O=C(CCCCn1c(=O)c2ccccc2n(Cc2ccccc2F)c1=O)NCCc1ccccc1	1	1
O=C(NCC1CC1)C1CCCN(c2ccc(-c3ccccc3)nn2)C1 (configuration not stated)	30*	0
Cc1cc(C)n(CC(=O)N2N=CCC2(O)C(F)(F)F)n1 (configuration not stated)	9	1
O=C(c1cc2c(s1)-c1ccccc1S(=O)(=O)C2)N1CCN(c2ccccc2F)CC1	2	4
CCOC(=O)c1c2ccc(OCC(=O)NCc3ccco3)cc2n2ccccc12	-24	-37
Cc1nn(CC(=O)NCc2ccccc2F)c2ccccc12	14	4
O=S(=O)(Nc1cc(S(=O)(=O)N2CCCCC2)ccc1O)c1ccc2c(c1)OCCCO2	4	2
COc1cc(NC(=O)Cc2cn3ccccc3n2)cc(OC)c1	-19	-13
O=C(Cn1c(=O)n(Cc2ccc3c(c2)OCO3)c(=O)c2ncccc21)NCc1ccccc1	44*	7
O=C(/C=C/c1ccco1)Nc1nc2c(s1)COCC2	-41	-17
COc1cccc(C(CC(=O)Nc2ccc3c(c2)OCCO3)n2cccc2)c1 (configuration not stated)	-2	32*

Source: PubChem
